According to PubChem BioAssay (NCI):
Compounds without any hit were thinned out: in the full panel of roughly 83,000, 20% have a hit.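 Negative percent growth values reflect cell death: -40 means 40% of the cells present at the start died, and -100 means all died.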 Activity calls are given as the source filed them. The calls were made as follows: active = growth percent below 10; inactive = the rest.

The molecules below were run on HL-60(TB) leukemia (assay: NCI-60 one-dose screen, 48 h (100 = growth as untreated, 0 = no growth, -100 = all killed)). Conditions: 10 µM unless noted.
In the case of `O=C1Nc2cc(-c3ccc(NS(=O)(=O)c4ccc(-c5ccccc5)cc4)cc3)ccc2/C1=C/c1ccc[nH]1`, the growth was 31% (inactive).
`COc1ccc(N=Nc2c(N)nn3c(-c4ccc([N+](=O)[O-])cc4)ccnc23)cc1` was tested, and the growth was 85.7% (inactive).
With `COc1cc(CNC(=O)/C=C/c2ccc3c(c2)OCO3)ccc1OCc1cn(-c2ccc([N+](=O)[O-])cc2)nn1` the growth was 97% (inactive).
In the case of `CCOC(=O)C1=C(N)N(c2ccc(C)cc2)C2=C(C(=O)CC(C)(C)C2)C1c1ccccc1Br` (stereo unspecified), the growth was -11.2% (active).
For `COc1ccc(NC(=O)CSc2nnc(-c3ccc(-c4nc5ccc(Cl)cc5[nH]4)cc3)o2)cc1`, the growth was 61.5% (inactive).
In the case of `C=CC(=O)Nc1ccc(C(=O)/C=C/c2ccc(N(C)C)cc2)c(O)c1`, the growth was 1.03% (active).
